Test results taken from PubChem BioAssay (Tox21).
Records with an inconclusive call do not appear. A number with no mark means an inactive call. Activity calls are given as the source filed them. Calls follow the shape of the dose curve; as a rule, active = well fitted activation curve with a large enough effect in the repeat runs; inconclusive = weak or mixed curves; inactive = flat fitted curve, though single readings scatter.

assay: A CellTox Green Cytotoxicity Assay to monitor cytotoxicity in HepG2 cells - 40 hour (AID 1224879); conditions: CellTox Green fluorescence; series mostly up to 76.8 µM; cytotoxicity increase: at the top concentration; also: nearly all actives have a fitted effect of over 40% in size
Source text: National Center for Advancing Translational Sciences [NCATS]
NIH Chemical Genomics Center [NCGC]
U.S. Environmental Protection Agency [EPA]
National Institutes of Environmental Health Sciences [NIEHS]
National Toxicology Program [NTP]
Cell-based models are critical for drug discovery. Determining the natural cytotoxic effects resulting from test compounds is an essential research activity. A CellTox Green Cytotoxicity Assay to monitor cytotoxicity in real time of continues cell culture during 40 hours of the compound treatment was used to screen Tox21 10K library compounds in HepG2 cells. CellTox Green Cytotoxicity Assay is a nonlytic, homogeneous, biofluorescent method to measure cytotoxicity in cell culture after experimental manipulation. The assay system uses a proprietary asymmetric cyanine dye that is excluded from viable cells but preferentially stains the dead cell's DNA. […] Viable cells produce no appreciable increases in fluorescence. Therefore, the fluorescence signal produced by the binding interaction with dead cell DNA is proportional to cytotoxicity.
The mixture of HepG2 cell suspension and reagents were dispensed at 600cells/6 ul/well in 1536-well tissue culture treated black solid bottom plates using a Multidrop dispenser. After the assay plates were incubated at a 37 C/5% CO2 incubator for 5 hours, 23 nL of compounds dissolved in DMSO, positive and negative controls was transferred to the assay plate by a pintool work station. The plates were incubated at 37 C for 40 hours. The fluorescence intensity were measured at 0h, 8h, 16h, 24h, 32h and 40h time points using ViewLux plate reader during compound treatment.
% is scaled to controls: 0 for no effect and ±100 for the full control effect; potency is read from the fitted curve at half-maximal effect.

Row | SMILES | cytotoxicity increase | Potency
1 | CC(C)(CCl)c1ccccc1 | -6.03% | 
2 | Brc1cc(-c2ccc(Br)c(Br)c2Br)cc(Br)c1Br | -16.7% [at 35.3 µM] | 
3 | CC1=CC(=O)CC(C)(C)C1(O)/C=C/C(C)=C\C(=O)O (stereo not given) | -0.944% | 
4 | COC(=O)c1cc(Cl)ccc1NS(=O)(=O)C(F)(F)F | 2.95% [at 35.3 µM] | 
5 | O=Cc1c(Cl)cccc1Cl | -5.15% | 
6 | CCCCCCCCCOC(C)=O | -3.21% | 
7 | CC(=O)[C@H]1CC[C@H]2[C@@H]3C[C@H](C)C4=CC(=O)CC[C@]4(C)[C@H]3[C@@H](O)C[C@]12C | 4.42% [at 35.3 µM] | 
8 | COCC(O)CO (stereo not given) | -6.25% | 
9 | C[N+]1(C)CCC(=C(c2ccccc2)c2ccccc2)CC1 | -6.72% [at 35.3 µM] | 
10 | CC(=O)N(c1onc(C)c1C)S(=O)(=O)c1ccc(N)cc1 | 0.613% [at 35.3 µM] | 
11 | CC1=C(C=O)C(C)(C)CCC1 | -11.5% | 
12 | CC(COc1ccc(C(C)(C)C)cc1)OS(=O)OCCCl (stereo not given) | -1.8% | 
13 | CCOC(=O)c1ccccc1OC | -1.88% | 
14 | CCC(C)(O)CCC=C(C)C (stereo not given) | -10.6% | 
15 | COCCOC | 0.596% | 
16 | CC(C)CCCCCCOC(=O)CCCCC(=O)OCCCCCCC(C)C | -8.4% | 
17 | N#C/C(=C1/SC[C@@H](c2ccc(Cl)cc2Cl)S1)n1ccnc1 | -3.07% [at 35.3 µM] | 
18 | c1cnc2c(n1)CCCC2 |  | 38.9 µM (active)
19 | CN1Cc2cc(C(=O)N3CCC(C4CCNCC4)CC3)ccc2N[C@@H](CC(=O)O)C1=O | -13.6% [at 35.3 µM] | 
20 | CCCOC(=O)c1ccc(C(=O)OCCC)nc1 | 9.81% | 

Row | SMILES | cytotoxicity increase | Potency
21 | Fc1ccccc1[C@@H](F)COC1CCC(Nc2ncnc3[nH]ncc23)CC1 (stereo not given in full) | 22.8% | 
22 | COc1ccc(CCC(=O)c2c(O)cc(O[C@@H]3O[C@H](CO)[C@@H](O)[C@H](O)[C@H]3O[C@@H]3O[C@@H](C)[C@H](O)[C@@H](O)[C@H]3O)cc2O)cc1O | 0.62% | 
23 | CN1CCN(CCCN2c3ccccc3Sc3ccc(S(=O)(=O)N(C)C)cc32)CC1 |  | 26.8 µM (active)
24 | CNC(=S)NC |  | 54.9 µM (active)
25 | CC(C)c1nnc2ccc(-c3ocnc3-c3cc(F)ccc3F)cn12 | -2.46% | 
26 | CCOc1cc(N)c(Cl)cc1C(=O)NCC1CN(Cc2ccc(F)cc2)CCO1 (stereo not given) | 3.4% [at 35.3 µM] | 
27 | Cc1nc2ccccn2c(=O)c1CCN1CCC(C(=O)c2ccc(F)cc2)CC1 | 9.89% [at 35.3 µM] | 
28 | NCC1CCCC(CN)C1 (stereo not given) | -0.402% | 
29 | CCCCCCCC/C=C\CCCCCCCC(=O)OC(CO)CO | -0.388% | 
30 | O=C(Nc1ccccc1)Nc1ccccc1 | -1.32% | 
31 | O=C1OCCN1/N=C/c1ccc([N+](=O)[O-])o1 | -9.02% [at 35.3 µM] | 
32 | [O]=[Bi] | -12.6% [at 6.97 µM] | 
33 | COc1cc2c(N3CCN(C(=O)Nc4ccc(OC(C)C)cc4)CC3)ncnc2cc1OCCCN1CCCCC1 |  | 26.8 µM (active)
34 | C/C=C(\C)C(=O)OCCC(C)CCC=C(C)C (stereo not given) | 0.363% | 
35 | COC(=O)c1cc(S(N)(=O)=O)ccc1OC | -15.8% [at 35.3 µM] | 
36 | Cc1occc1C(=O)Nc1ccc(C(=O)N2CCC(F)(F)/C(=C\C(=O)N3CCC(N4CCCCC4)CC3)c3ccccc32)cc1 |  | 15.3 µM (active)
37 | ON(Cc1ccccc1)Cc1ccccc1 | 9.37% | 
38 | CCCCN(CCCC)CCCOC(=O)c1ccc(N)cc1 | 18% [at 35.3 µM] | 
39 | Nc1c(I)cc(I)c(C(=O)N(CCC(=O)O)c2ccccc2)c1I | 20.6% [at 35.3 µM] | 
40 | CC(C)(C)CC(C)(C)c1ccc(OCCO)cc1 | 1.05% | 
